Test results: PubChem BioAssay (NCI)
The panel holds about 83,000 compounds, 20% with a hit somewhere; the sample as a whole holds those more often.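 Method: cells in 96-well plates; compound added at one concentration; 48 h incubation; percent growth measured; values under 10 scored active.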 Calls of active or inactive are those of the source.

Tests used:
Test in all cases: NCI-60 one-dose screen, 48 h (100 = growth as untreated, 0 = no growth, -100 = all killed)
Details in all cases: 10 µM unless noted
HCT-15 colon = test system: HCT-15 colon
HT29 colon = test system: HT29 colon
SNB-75 CNS = test system: SNB-75 CNS
SNB-19 CNS = test system: SNB-19 CNS
U251 CNS = test system: U251 CNS
PC-3 prostate = test system: PC-3 prostate
SK-MEL-5 melanoma = test system: SK-MEL-5 melanoma
UACC-62 melanoma = test system: UACC-62 melanoma
LOX IMVI melanoma = test system: LOX IMVI melanoma
SK-MEL-28 melanoma = test system: SK-MEL-28 melanoma

Measured: growth

COc1cc2nc(-c3ccc(C(F)(F)F)cc3)cc(OCCN3CCCCC3)c2cc1OC
inactive: HCT-15 colon 43.7% | HT29 colon 46.4% | SNB-75 CNS 54.4% | SNB-19 CNS 91.1% | U251 CNS 72.3% | PC-3 prostate 61.3% | SK-MEL-5 melanoma 70.4% | UACC-62 melanoma 89.7%
active: LOX IMVI melanoma -15.5%

CCOC(=O)Nc1ccc(-c2ccc3c(c2)NC(=O)/C3=C\c2ccc[nH]2)cc1
inactive: HCT-15 colon 84.6% | HT29 colon 105% | SNB-75 CNS 89% | SNB-19 CNS 99.3% | U251 CNS 87.9% | PC-3 prostate 101% | SK-MEL-5 melanoma 99.2% | UACC-62 melanoma 101% | LOX IMVI melanoma 97.2% | SK-MEL-28 melanoma 111%

CCOC(=O)CCN(CC(C)C)C(=S)Nc1ccccc1
inactive: HCT-15 colon 99.5% | HT29 colon 105% | SNB-75 CNS 105% | SNB-19 CNS 99.9% | U251 CNS 100% | PC-3 prostate 105% | SK-MEL-5 melanoma 102% | UACC-62 melanoma 99.8% | LOX IMVI melanoma 105%

C=C1C(=O)O[C@H]2[C@H]1CC/C(CNS(=O)(=O)c1cccc3ccccc13)=C\CC[C@@]1(C)O[C@@H]21
active: HCT-15 colon -25% | HT29 colon -3.2%
inactive: SNB-75 CNS 66.5% | SNB-19 CNS 67.2% | U251 CNS 53.1% | PC-3 prostate 45.7% | SK-MEL-5 melanoma 41.4% | UACC-62 melanoma 29% | LOX IMVI melanoma 14.3%

COc1cc(/C=N/NC(=O)c2cnn3c2NC(c2ccccc2)C3)ccc1OCc1ccccc1 (stereo not drawn)
active: HCT-15 colon 2.36% | HT29 colon -35.6% | U251 CNS 4.86% | PC-3 prostate -31% | SK-MEL-5 melanoma 5.94% | UACC-62 melanoma -33.7%
inactive: SNB-75 CNS 26.1% | SNB-19 CNS 19.3% | LOX IMVI melanoma 22%

CC1(C)NCCC[C@]2(C)[C@H]3CC(=O)[C@H]4[C@@H]5C[C@](C)(CO)CC[C@]5(C)CC[C@@]4(C)[C@]3(C)CC[C@@H]12
inactive: HCT-15 colon 98.9% | HT29 colon 69.8% | SNB-75 CNS 78.1% | SNB-19 CNS 99.4% | U251 CNS 91.4% | PC-3 prostate 83.5% | SK-MEL-5 melanoma 98.3% | UACC-62 melanoma 98% | LOX IMVI melanoma 97.1%

COc1ccc(C(=O)c2nc3ccccc3n2CC(=O)c2ccc(F)cc2)cc1
inactive: HCT-15 colon 56% | HT29 colon 55% | SNB-75 CNS 59.6% | SNB-19 CNS 95.6% | U251 CNS 90.5% | PC-3 prostate 83.2% | SK-MEL-5 melanoma 88% | UACC-62 melanoma 65.3% | LOX IMVI melanoma 94.5%

COC(=O)N[C@H]1CCc2c(Cl)c(OC)c(OC)c(OC)c2-c2ccc(SC)c(=O)cc21
active: HCT-15 colon 9.73% | SK-MEL-5 melanoma -37.4%
inactive: HT29 colon 13% | SNB-75 CNS 28% | SNB-19 CNS 26.3% | U251 CNS 21.5% | PC-3 prostate 21.1% | UACC-62 melanoma 36.9% | LOX IMVI melanoma 13.3%

C=C1C(=O)O[C@H]2[C@H]1CC/C(C(=O)NCCCCCNC(=O)/C1=C/CC[C@@]3(C)O[C@H]3[C@H]3OC(=O)C(=C)[C@@H]3CC1)=C\CC[C@@]1(C)O[C@@H]21
inactive: HCT-15 colon 95.5% | HT29 colon 102% | SNB-75 CNS 103% | SNB-19 CNS 102% | U251 CNS 99.3% | PC-3 prostate 91.6% | SK-MEL-5 melanoma 100% | UACC-62 melanoma 97.9% | LOX IMVI melanoma 99.9% | SK-MEL-28 melanoma 101%

CCOC(=O)[C@@H]1CCCN(S(=O)(=O)c2ccc(S(=O)(=O)N(CC)CC)c(F)c2)C1
inactive: HCT-15 colon 84.4% | HT29 colon 83% | SNB-75 CNS 90.9% | SNB-19 CNS 69.2% | U251 CNS 82.2% | PC-3 prostate 84% | SK-MEL-5 melanoma 18.8% | UACC-62 melanoma 59.4% | LOX IMVI melanoma 62.2%

CC(=O)[C@@H]1CC[C@]2(C(N)=O)CC[C@]3(C)[C@H](CC[C@@H]4[C@@]5(C)CCCNC(C)(C)[C@@H]5CC[C@]43C)[C@@H]12
inactive: HCT-15 colon 70.7% | SNB-75 CNS 80.4% | SNB-19 CNS 86.2% | U251 CNS 81.7% | PC-3 prostate 65.5% | SK-MEL-5 melanoma 75.9% | UACC-62 melanoma 83.5% | LOX IMVI melanoma 84.4%
active: HT29 colon 3.98%

CCOC(=O)Oc1c(OC)cc(C(=O)c2ccc(OC)c(O)c2OC)cc1OC
inactive: HCT-15 colon 14.7% | HT29 colon 29.5% | SNB-75 CNS 34.1% | SNB-19 CNS 25.9% | U251 CNS 23.5% | PC-3 prostate 22.8% | SK-MEL-5 melanoma 32%

O=C(Cc1ccc(/C=C/C(=O)c2ncc[nH]2)cc1)Nc1ccc(Cl)cc1
active: HCT-15 colon -25% | HT29 colon 0.843% | SNB-19 CNS 4.9% | U251 CNS -60.6% | LOX IMVI melanoma -37.1%
inactive: SNB-75 CNS 25.3% | PC-3 prostate 39% | SK-MEL-5 melanoma 52.5% | UACC-62 melanoma 41.2% | SK-MEL-28 melanoma 67.9%

CCNC(=O)Oc1ccc(/C(=C(\C)c2ccccc2)c2ccc(OCCN(CC)CC)cc2)cc1
inactive: HCT-15 colon 16.5% | HT29 colon 15.3% | SNB-75 CNS 78.5% | SNB-19 CNS 86.9% | U251 CNS 68.2% | PC-3 prostate 70.8% | SK-MEL-5 melanoma 34.4% | UACC-62 melanoma 59.1% | LOX IMVI melanoma 65.3% | SK-MEL-28 melanoma 63.3%

NC(=S)N1N=C(c2ccccc2)CC1c1cn(-c2ccccc2)nc1-c1ccc(OCc2ccccc2)cc1 (stereo not drawn)
inactive: HCT-15 colon 106% | HT29 colon 95.9% | SNB-75 CNS 95.1% | SNB-19 CNS 97.3% | U251 CNS 97% | PC-3 prostate 89.2% | SK-MEL-5 melanoma 99.4% | UACC-62 melanoma 86.3% | LOX IMVI melanoma 99.3% | SK-MEL-28 melanoma 112%

C#CCNC(=O)c1cccc2c1cc(C)n2-c1nc2c(c(NCc3ccccc3)n1)CCCC2
active: HCT-15 colon -60.1% | HT29 colon 0.876% | SNB-75 CNS 5.33% | SNB-19 CNS -24.9% | U251 CNS -71.6% | PC-3 prostate -18.2% | SK-MEL-5 melanoma -94.3% | UACC-62 melanoma -60.6% | LOX IMVI melanoma -86.6% | SK-MEL-28 melanoma -6.03%

COc1cc(-c2csc(NC(=O)c3cc(F)cc(C(F)(F)F)c3)n2)cc(OC)c1OC
inactive: HCT-15 colon 34.3% | SNB-75 CNS 19.3% | SNB-19 CNS 40.2% | U251 CNS 31.3% | PC-3 prostate 36% | SK-MEL-5 melanoma 53.2% | UACC-62 melanoma 43.6% | LOX IMVI melanoma 27% | SK-MEL-28 melanoma 50.3%
active: HT29 colon 6.41%

COc1ccc(/C=C/c2nc(Nc3ccc(S(=O)(=O)NC(C)=O)cc3)c3ccccc3n2)cc1
inactive: HCT-15 colon 55.2% | HT29 colon 67.2% | SNB-75 CNS 97.7% | SNB-19 CNS 78.9% | U251 CNS 74.8% | PC-3 prostate 79.3% | SK-MEL-5 melanoma 77.1% | UACC-62 melanoma 25.6% | LOX IMVI melanoma 38.3% | SK-MEL-28 melanoma 96.1%

CC(=O)[C@H]1CCC/C=C/[C@@H]2C[C@H](O)C[C@H]2[C@H](O)/C=C/C(=O)O1
active: HT29 colon 4.12% | SK-MEL-5 melanoma -94% | LOX IMVI melanoma -63% | SK-MEL-28 melanoma -16.6%
inactive: HCT-15 colon 11.9% | SNB-75 CNS 38.4% | SNB-19 CNS 28.6% | U251 CNS 20.5% | PC-3 prostate 27.6% | UACC-62 melanoma 12.3%

Nc1c(S(=O)(=O)O)cc2c3c(cccc13)C(=O)OC2=O
inactive: HCT-15 colon 95.9% | HT29 colon 106% | SNB-75 CNS 79.2% | SNB-19 CNS 99.7% | U251 CNS 97.8% | PC-3 prostate 106% | SK-MEL-5 melanoma 102% | UACC-62 melanoma 97.8% | LOX IMVI melanoma 94.3% | SK-MEL-28 melanoma 115%

COc1ccc(C(=O)C2C(C#N)C(C#N)C3c4ccccc4C=CN23)cc1 (stereo not drawn)
inactive: HCT-15 colon 94.5% | HT29 colon 84.4% | SNB-75 CNS 74.8% | SNB-19 CNS 85.4% | U251 CNS 93.6% | PC-3 prostate 84.7% | SK-MEL-5 melanoma 84.2% | UACC-62 melanoma 63% | LOX IMVI melanoma 87.8% | SK-MEL-28 melanoma 98.9%

O=C1c2c(c3c4cccc(F)c4[nH]c3c3ccc4ccccc4c23)C(=O)N1O
inactive: HCT-15 colon 15.5% | HT29 colon 23.8% | SNB-75 CNS 68.7% | SNB-19 CNS 30.2% | U251 CNS 26.8% | PC-3 prostate 32.5% | UACC-62 melanoma 26.9% | LOX IMVI melanoma 18.4% | SK-MEL-28 melanoma 58.5%
active: SK-MEL-5 melanoma 9.72%

N#Cc1c(NC(=O)NCc2ccccc2)sc2c1CCCCC2
inactive: HCT-15 colon 15.2% | SNB-75 CNS 22.8% | SNB-19 CNS 28.2% | U251 CNS 24.8% | PC-3 prostate 28.7% | SK-MEL-5 melanoma 17.6% | UACC-62 melanoma 18.9% | LOX IMVI melanoma 26.4% | SK-MEL-28 melanoma 67.4%
active: HT29 colon 9.68%

COc1cc(F)c(/C=C/c2cc(/C=C/c3cc(OC)c(OC)cc3F)on2)cc1OC
inactive: HCT-15 colon 82.1% | HT29 colon 77.9% | SNB-75 CNS 98.2% | SNB-19 CNS 76.8% | U251 CNS 83.1% | PC-3 prostate 74% | SK-MEL-5 melanoma 91.9% | UACC-62 melanoma 66.1% | LOX IMVI melanoma 81.9% | SK-MEL-28 melanoma 82.7%

C/C=C(\C)C(=O)NC1=CC[C@@]2(C)C(=CCC3C2CC[C@@]2(C)C3CC[C@@H]2C(C)N(C)C)C1=O (stereo partly drawn)
inactive: SNB-75 CNS 42.3% | SNB-19 CNS 83% | U251 CNS 36.3% | PC-3 prostate 26.2%
active: HCT-15 colon -32.5% | HT29 colon -19.7% | SK-MEL-5 melanoma -34.7% | UACC-62 melanoma -16.1% | LOX IMVI melanoma -53.2% | SK-MEL-28 melanoma -66.5%

COc1ccc(C(=O)CC#N)cc1
inactive: HCT-15 colon 112% | HT29 colon 126% | SNB-75 CNS 95.5% | SNB-19 CNS 103% | U251 CNS 100% | PC-3 prostate 105% | SK-MEL-5 melanoma 97.9% | UACC-62 melanoma 105% | LOX IMVI melanoma 94.7% | SK-MEL-28 melanoma 114%

O=C(N/N=C/c1cc2ccccc2n2nnnc12)Nc1ccccc1
inactive: HCT-15 colon 98.3% | HT29 colon 97.2% | SNB-75 CNS 103% | SNB-19 CNS 97.1% | U251 CNS 104% | PC-3 prostate 101% | SK-MEL-5 melanoma 101% | UACC-62 melanoma 100% | LOX IMVI melanoma 108% | SK-MEL-28 melanoma 113%
